From PubChem BioAssay (NCATS)
Active and inactive are the calls of the source. Calls follow the shape of the dose curve; as a rule, active = well fitted curve in the direction sought with a large enough effect; inconclusive = small, poorly fitted or top-dose-only effect, or effect the other way, or another doubt; inactive = no such curve, though single readings can be large or run the other way.

Assay: Inducers of the Endoplasmic Reticulum Stress Response (ERSR) in human glioma: Validation (AID 504836)
Conditions: human glioma cells, ER stress response reporter; series mostly up to 38.3 µM
Procedure, shortened: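 Stably transfected U87-MG human glioma cells carrying a GRP78-based luminescent sensor were seeded at 1000 cells/well, pin-dosed with compounds and incubated 16 h. Luciferase reagent was then added, and end-point luminescence was read after 10 min at room temperature.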

Row | SMILES | outcome
1 | O=C(O)CN(CCOCCOCCN(CC(=O)O)CC(=O)O)CC(=O)O | inactive
2 | COCCc1ccc(OCC(O)CNC(C)C)cc1 (configuration not stated) | inactive
3 | CCCCNc1ccc(C(=O)OCCN(C)C)cc1 | inactive
4 | C#CCN(C)Cc1ccccc1 | inactive
5 | CCN(CC)CC(=O)Nc1c(C)cccc1C | inactive
6 | O=C1NCN(c2ccccc2)C12CCN(CCCC(c1ccc(F)cc1)c1ccc(F)cc1)CC2 | inactive
7 | CSc1ccc2c(c1)C(N1CCN(C)CC1)Cc1ccccc1S2 (configuration not stated) | inactive
8 | CSc1ccc(C(=O)c2[nH]c(=O)[nH]c2C)cc1 | inactive
9 | NCCc1ccc(O)c(O)c1 | inactive
10 | C(=C\c1ccccc1)/CN1CCN(C(c2ccccc2)c2ccccc2)CC1 | inactive
11 | COc1ccc(CCN(C)CCCC(C#N)(c2cc(OC)c(OC)c(OC)c2)C(C)C)cc1OC (configuration not stated) | inactive
12 | O=C(CCCN1CCC(O)(c2cccc(C(F)(F)F)c2)CC1)c1ccc(F)cc1 | inactive
13 | Cc1cc(C(C)(C)C)c(O)c(C)c1CC1=NCCN1 | inactive
14 | Cc1nc2sccn2c(=O)c1CCN1CCC(=C(c2ccc(F)cc2)c2ccc(F)cc2)CC1 | inactive
15 | O=C(Nc1ccc([N+](=O)[O-])cc1Cl)c1cc(Cl)ccc1O | inactive
16 | O=C(O)CP(=O)(O)O | inactive
17 | C[C@]12CCC(=O)C=C1CC[C@@H]1[C@@H]2[C@@H](O)C[C@@]2(C)[C@H]1CC[C@]2(O)C(=O)CO | inactive
18 | CC(C)(Oc1ccc(CCNC(=O)c2ccc(Cl)cc2)cc1)C(=O)O | inactive
19 | Fc1ccc(C(c2ccc(F)cc2)N2CCN(C/C=C/c3ccccc3)CC2)cc1 | inactive

Row | SMILES | outcome
20 | COCC(=O)O[C@]1(CCN(C)CCCc2nc3ccccc3[nH]2)CCc2cc(F)ccc2[C@@H]1C(C)C | inactive
21 | COc1nc(C)nc(Cl)c1NC1=NCCN1 | inactive
22 | O=C(c1ccc(F)cc1)C1CCN(CCn2c(=O)[nH]c3ccccc3c2=O)CC1 | inactive
23 | CCC(=O)c1ccc2c(c1)N(CCCN(C)C)c1ccccc1S2 | inactive
24 | CCN(CC)CCCN(c1ccccc1)C1Cc2ccccc2C1 | inactive
25 | Cn1c(=O)c2c(ncn2C)n(C)c1=O | inactive
26 | OCCN1CCN(CCCN2c3ccccc3C=Cc3ccccc32)CC1 | inactive
27 | CCOC(=O)Nc1ccc(NCc2ccc(F)cc2)nc1N | inactive
28 | CN(C)CCCN1c2ccccc2Sc2ccccc21 | inactive
29 | CC(C)COCC(CN(Cc1ccccc1)c1ccccc1)N1CCCC1 (configuration not stated) | inactive
30 | C=Cc1c(C)c2cc3[nH]c(cc4nc(cc5nc(cc1[nH]2)C(C)=C5CCC(=O)O)C(CCC(=O)O)=C4C)c(C)c3C=C | inactive
31 | C[N+](C)(C)CCCCCCCCCC[N+](C)(C)C | inactive
32 | O=C1CC2(CCCC2)CC(=O)N1CCCCN1CCN(c2ncccn2)CC1 | inactive
33 | Cc1ccc(/C(=C\CN2CCCC2)c2ccccn2)cc1 | inactive
34 | CC(C(O)c1ccc(O)cc1)N1CCC(Cc2ccccc2)CC1 (configuration not stated) | inactive
35 | O=C(O)CCc1nc(-c2ccccc2)c(-c2ccccc2)o1 | inactive
36 | CN(C)CCC(c1ccccc1)c1ccccn1 (configuration not stated) | inactive
37 | CN(C)CC[C@@H](c1ccc(Cl)cc1)c1ccccn1 | inactive
